Entries with a potency or affinity are not part of this list. Activity calls are given as the source filed them.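 Rule for the calls: active = fitted half-maximal dose no more than twice the top valid tested dose, for compounds that lower signal; inconclusive = fit invalid, or curve flat with activity between -70 and -30; inactive = potency past limit, curve flat within ±30, or signal increasing.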
Molecular target: NAD-dependent protein deacylase sirtuin-5, mitochondrial (Homo sapiens) (UniProt Q9NXA8)
Assay: blockers of sirtuin-5 peptide desuccinylation – biochemical, fluorescence imaging, cherry-pick, set 6, dose response (AID 720597);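 note: lower AMC signal can also come from blocking the trypsin step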
Details: Purified SirT5, succinyl-peptide-AMC/trypsin fluorescence; series mostly up to 15 µM

NAD-dependent protein deacylase sirtuin-5, mitochondrial (Homo sapiens), sequence (Q9NXA8 whole entry, looked up): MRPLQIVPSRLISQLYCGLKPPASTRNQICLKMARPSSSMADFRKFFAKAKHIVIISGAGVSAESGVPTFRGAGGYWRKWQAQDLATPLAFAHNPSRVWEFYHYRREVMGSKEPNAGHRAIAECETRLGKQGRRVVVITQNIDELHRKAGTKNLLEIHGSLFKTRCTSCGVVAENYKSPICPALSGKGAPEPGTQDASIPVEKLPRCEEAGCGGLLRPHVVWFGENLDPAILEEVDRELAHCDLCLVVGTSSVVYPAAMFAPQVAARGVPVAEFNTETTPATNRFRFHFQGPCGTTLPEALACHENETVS

outcome, inactive:
O=C(NCC[C@@H]1CC[C@H](NS(=O)(=O)c2cccc(F)c2)[C@H](CO)O1)C1CCOCC1
CNC[C@@H]1Oc2ccc(NC(=O)Nc3ccc(F)cc3)cc2CC(=O)N([C@@H](C)CO)C[C@@H]1C
O=C(C[C@H]1CC[C@@H](NC(=O)c2ccccc2)[C@H](CO)O1)NCCc1ccncc1
C[C@@H]1CN([C@H](C)CO)C(=O)Cc2cc(NS(=O)(=O)c3ccc(F)cc3)ccc2O[C@H]1CN(C)Cc1ccc(C(F)(F)F)cc1
C[C@@H]1CN([C@@H](C)CO)C(=O)Cc2cc(NS(=O)(=O)c3ccccc3)ccc2O[C@H]1CN(C)CC1CCCCC1
Cc1noc(C)c1S(=O)(=O)Nc1ccc2c(c1)C(=O)N([C@H](C)CO)C[C@@H](C)[C@@H](CN(C)Cc1ccc(C(F)(F)F)cc1)OCCCC[C@@H](C)O2
Cc1ccc(S(=O)(=O)N(C)C[C@H]2OCCCC[C@H](C)Oc3ccc(NS(=O)(=O)c4ccc(Cl)cc4)cc3C(=O)N([C@H](C)CO)C[C@H]2C)cc1
C[C@@H]1CN([C@H](C)CO)S(=O)(=O)c2ccc(/C=C/c3ccccc3)cc2O[C@@H]1CN(C)C(=O)c1ccc2c(c1)OCO2
Cc1ccc(S(=O)(=O)Nc2ccc3c(c2)CC(=O)N([C@@H](C)CO)C[C@H](C)[C@@H](CN(C)Cc2ccc(-c4ccccc4)cc2)O3)cc1
COc1ccc(S(=O)(=O)N(C)C[C@H]2Oc3ncc(/C=C/c4ccccc4)cc3C(=O)N([C@H](C)CO)C[C@@H]2C)cc1
O=C(C[C@H]1CC[C@H]2[C@@H](COC[C@@H](O)CN2S(=O)(=O)c2cccc(Cl)c2)O1)Nc1ccc(-c2ccccc2)cc1
C[C@@H]1CN([C@@H](C)CO)C(=O)Cc2cc(NC(=O)Nc3ccc4c(c3)OCO4)ccc2O[C@@H]1CN(C)CC1CCCCC1
C[C@H]1CN([C@@H](C)CO)C(=O)c2c(c3ccccc3n2C)-c2ccccc2CO[C@H]1CN(C)Cc1ccccc1
COc1ccccc1-c1ccc2c(c1)O[C@H](CN(C)S(=O)(=O)c1ccc(F)cc1)[C@H](C)CN([C@H](C)CO)S2(=O)=O
O=S(=O)(c1ccc(F)cc1)N1CCCCN2[C@H](CO)[C@H](c3ccc(C#CC4CCCC4)cc3)[C@H]2C1
C[C@H]1CN([C@@H](C)CO)C(=O)c2cc(C#CCN(C)C)cnc2O[C@H]1CN(C)S(=O)(=O)c1ccccc1
C[C@H]1CN([C@@H](C)CO)C(=O)c2ccccc2-c2ccccc2CO[C@@H]1CN(C)C(=O)Nc1ccccc1C(F)(F)F
C[C@@H]1CN([C@@H](C)CO)C(=O)c2cc(NS(=O)(=O)c3ccccc3)ccc2O[C@@H](C)CCCCO[C@@H]1CN(C)S(=O)(=O)c1ccc(F)cc1
COc1ccc(S(=O)(=O)N(C)C[C@H]2OCCCC[C@H](C)Oc3ccc(NS(=O)(=O)c4ccc(F)cc4)cc3C(=O)N([C@@H](C)CO)C[C@H]2C)cc1
CCCNC(=O)N(C)C[C@@H]1Oc2ncc(Br)cc2C(=O)N([C@H](C)CO)C[C@@H]1C
CN(C)C(=O)c1cccc(-c2ccc([C@H]3[C@@H](CO)N4CCCCN(S(C)(=O)=O)C[C@@H]34)cc2)c1
CN(C)C(=O)c1cccc(-c2ccc(C3[C@@H]4CN(C(=O)c5ccccn5)C[C@H]3N4)cc2)c1 (stereo not given in full)
C[C@@H]1CN([C@@H](C)CO)C(=O)c2cc(NS(=O)(=O)c3ccc(F)cc3)ccc2O[C@@H](C)CCCCO[C@H]1CN(C)Cc1ccc(C(F)(F)F)cc1
O=C(NCC[C@@H]1CC[C@@H](NS(=O)(=O)c2cccc(F)c2)[C@@H](CO)O1)C1CCOCC1
Cc1ccc(S(=O)(=O)Nc2ccc3c(c2)C(=O)N([C@H](C)CO)C[C@@H](C)[C@H](CN(C)Cc2ccc(Cl)c(Cl)c2)OCCCC[C@H](C)O3)cc1
Cc1ccc(S(=O)(=O)N(C)C[C@H]2OCCCC[C@H](C)Oc3ccc(NS(=O)(=O)c4ccccc4)cc3C(=O)N([C@H](C)CO)C[C@H]2C)cc1
Cc1ccc(S(=O)(=O)N(C)C[C@H]2OCCCC[C@H](C)Oc3ccc(NS(=O)(=O)c4ccc(Cl)cc4)cc3C(=O)N([C@H](C)CO)C[C@@H]2C)cc1
C[C@@H]1CN([C@H](C)CO)C(=O)Cc2cc(NC(=O)Nc3ccc(F)cc3)ccc2O[C@@H]1CN(C)Cc1ccc2c(c1)OCO2
C[C@H](CO)N1C[C@H](C)[C@@H](CN(C)C(=O)C2CCOCC2)Oc2ncc(-c3ccccc3)cc2C1=O
C[C@@H]1CN([C@H](C)CO)S(=O)(=O)c2ccc(C#Cc3ccccc3F)cc2O[C@H]1CN(C)C(=O)c1ccc2c(c1)OCO2
C[C@@H]1CN([C@H](C)CO)S(=O)(=O)c2ccc(C#Cc3ccc(F)cc3)cc2O[C@@H]1CN(C)S(=O)(=O)c1ccc(F)cc1
C[C@@H]1CN([C@H](C)CO)C(=O)c2cc(NS(=O)(=O)c3cccs3)ccc2O[C@@H](C)CCCCO[C@@H]1CN(C)Cc1ccc(C(F)(F)F)cc1
C[C@@H](O)C#Cc1ccc([C@H]2[C@H](CO)N3CCCCN(CC4CC4)C[C@@H]23)cc1
Cc1ccc(S(=O)(=O)N(C)C[C@H]2OCCCC[C@H](C)Oc3ccc(NS(=O)(=O)c4ccc(F)cc4)cc3C(=O)N([C@H](C)CO)C[C@H]2C)cc1
CCCC#Cc1ccc([C@H]2[C@H](CO)N3CCCCN(S(=O)(=O)Cc4ccccc4)C[C@@H]23)cc1
CCCC#Cc1ccc([C@H]2[C@@H](CO)N3CCCCN(S(=O)(=O)Cc4ccccc4)C[C@@H]23)cc1
Cc1ccc(S(=O)(=O)Nc2ccc3c(c2)C(=O)N([C@@H](C)CO)C[C@H](C)[C@@H](CN(C)C(=O)Nc2ccc(C(F)(F)F)cc2)OCCCC[C@@H](C)O3)cc1
Cc1noc(C)c1NC(=O)Nc1cccc2c1O[C@@H](CN(C)Cc1ccc(Oc3ccccc3)cc1)[C@@H](C)CN([C@H](C)CO)C2=O
C[C@H]1CN([C@@H](C)CO)S(=O)(=O)c2ccc(C#CC3CC3)cc2O[C@H]1CN(C)C(=O)c1ccccn1
COc1ccc(C#Cc2ccc([C@H]3[C@@H](CO)N4C(=O)CN(C(=O)c5cccnc5)C[C@@H]34)cc2)cc1

From PubChem BioAssay AID720597 (Broad Institute, 2013)
